{"source": "PubChem BioAssay"}
{"experiment": "MRP1 drug-resistance reversers in H69AR cells – cell-based, doxorubicin co-treatment, pilot screen (AID 601)", "conditions": "H69AR cells + 2 uM doxorubicin, CellTiter-Glo, 72 h; measured here: viability with 2 uM doxorubicin; at 10 µM; stronger effect = lower value", "units": {"viability": "%"}}
{"smiles": "CCOc1ccc(N2CC(C(=O)Nc3ccccc3OC)CC2=O)cc1", "note": "(stereo not given)", "viability": 86}
{"smiles": "O=C(Cn1ncc2c1-c1ccccc1OC2)N1CCN(c2ccccn2)CC1", "viability": 85.5}
{"smiles": "CC1CN(c2c3c(nc4ncnn24)CCCC3)CC(C)O1", "note": "(stereo not given)", "viability": 86.2}
{"smiles": "CCOC(=O)C(CC)n1nc(C)n2c(cc3sccc32)c1=O", "note": "(stereo not given)", "viability": 84.2}
{"smiles": "CCOC(=O)CN(C(=O)c1ccccc1)c1ccccc1C", "viability": 94}
{"smiles": "Cc1ccc(-n2ncc3c(N4CCCC(C)C4)ncnc32)c(C)c1", "note": "(stereo not given)", "viability": 23.4}
{"smiles": "CCN1CCN(C(c2cccs2)C(C)NC(=O)c2ccccc2)CC1", "note": "(stereo not given)", "viability": 81.3}
{"smiles": "CC1=C(C(=O)Nc2ccc(F)cc2)C(c2cccc(C)c2)n2nc(CCCO)nc2N1", "note": "(stereo not given)", "viability": 92.5}
{"smiles": "Cc1ccc(-c2noc(CN3C(C)CCCC3C)n2)cc1", "note": "(stereo not given)", "viability": 83.7}
{"smiles": "CC1CCN(C(=O)CSc2nnc(Cc3cc(=O)[nH]c(=O)[nH]3)n2-c2ccc(Cl)cc2)CC1", "viability": 98.2}
{"smiles": "Cc1ccccc1-c1nc(CN2CCC(C(=O)N3CCC(C(N)=O)CC3)CC2)c(C)o1", "viability": 84.7}
{"smiles": "COc1ccc(C(=O)c2ccc(OC)c(N)c2)cc1N", "viability": 63.2}
{"smiles": "O=C(CC1(O)C(=O)Nc2ccccc21)c1ccc2c(c1)OCO2", "note": "(stereo not given)", "viability": 88.5}
{"smiles": "CCOC(=O)c1[nH]c(C)c(C(=O)NC)c1C", "viability": 85}
{"smiles": "CN(C1CCCCC1)S(=O)(=O)c1ccc(S(=O)(=O)N2CCN(CCC#N)CC2)cc1", "viability": 74.8}
{"smiles": "CC1CCCCC1NC(=O)Cn1ncc2ccccc21", "note": "(stereo not given)", "viability": 85.4}
{"smiles": "CCOC(=O)Cn1c(CCC(=O)O)ccc1-c1ccc(F)cc1", "viability": 92.6}
{"smiles": "CCCc1cc(C(=O)Nc2ccc(C(C)=O)cc2)no1", "viability": 93.9}
{"smiles": "CCOC(=O)CN1C(=O)C(=O)c2cccc(C)c21", "viability": 76.6}
{"smiles": "CCOc1ccc(NC(=O)C(C)Sc2nnc(C)n2C)cc1", "note": "(stereo not given)", "viability": 96.1}
{"smiles": "COc1cccc(CNC(=O)Cn2c(=O)oc3ccccc32)c1OC", "viability": 92.2}
{"smiles": "Oc1c(C(c2ccccc2)N2CCc3ccccc3C2)sc2ncnn12", "note": "(stereo not given)", "viability": 85.1}
{"smiles": "CCSc1nnc(N2C(=O)CC(c3ccsc3)C3=C2CC(C)(C)CC3=O)s1", "note": "(stereo not given)", "viability": 104}
{"smiles": "Cc1ccnc2c(N3C(=O)C4C5C=CC(C5)C4(C)C3=O)cccc12", "note": "(stereo not given)", "viability": 91.4}
{"smiles": "CCN(CC)C(=O)c1ccc(CS(=O)(=O)c2ccc(OC)cc2)o1", "viability": 88.7}
{"smiles": "CCCCCn1c(=O)[nH]c2cc(C(=O)NCCCN3CCCCC3)ccc2c1=O", "viability": 82}
{"smiles": "CC(C)c1nccn1S(=O)(=O)c1cc(Cl)ccc1Cl", "viability": 86.3}
{"smiles": "CCOC(=O)N1CCC(NC(=O)C2CCCN(C(=O)c3cc4sccc4n3C)C2)CC1", "note": "(stereo not given)", "viability": 95.7}
{"smiles": "CCCCNC(=O)Cn1c(=O)n(C)c2ccccc21", "viability": 91.2}
{"smiles": "Cc1c(C#N)c2ccccc2n1CC(=O)N1CCc2ccccc2C1", "viability": 92.2}
{"smiles": "O=C(COc1ccc2ccccc2c1)N1CCCC1", "viability": 81.4}
{"smiles": "CCC(=O)N1CCN(c2nc(-c3ccccc3)c3c(c2C#N)CCCC3)CC1", "viability": 84}
{"smiles": "CC1(C)CC(=O)c2cnc(NC(=O)Cc3ccc(Cl)cc3)nc2C1", "viability": 89.6}
{"smiles": "CCOCCOc1nc2c(c(=O)n(C)c(=O)n2C)n1Cc1ccc(C)cc1", "viability": 95.4}
{"smiles": "CCN(C(=O)c1cc(Cl)ccc1OC)c1ccccc1", "viability": 101}
{"smiles": "Cc1cccc(-n2ncc3c(N(CCO)CCO)ncnc32)c1", "viability": 78.7}
{"smiles": "N#CCCN1CCN(S(=O)(=O)c2ccc(S(=O)(=O)NC3CCCCC3)cc2)CC1", "viability": 87.5}
{"smiles": "Cc1c(C)c2ccc(OC3CCCCC3=O)cc2oc1=O", "note": "(stereo not given)", "viability": 75.4}
{"smiles": "COc1ccc(-n2c(Cc3cccn3C)nnc2SCC(=O)Nc2ccc(Cl)cc2)cc1", "viability": 79}
{"smiles": "Cc1cc(C(N)=O)c2cc(Br)ccc2n1", "viability": 83.2}
{"experiment": "MRP1 drug-resistance reversers in H69AR cells – cell-based, doxorubicin co-treatment, pilot screen (AID 601)", "conditions": "H69AR cells, CellTiter-Glo, 72 h; compound alone cytotoxicity; at 10 µM", "units": {"viability": "%"}}
{"smiles": "CCOc1ccc(N2CC(C(=O)Nc3ccccc3OC)CC2=O)cc1", "note": "(stereo not given)", "viability": 95.7}
{"smiles": "O=C(Cn1ncc2c1-c1ccccc1OC2)N1CCN(c2ccccn2)CC1", "viability": 89.7}
{"smiles": "CC1CN(c2c3c(nc4ncnn24)CCCC3)CC(C)O1", "note": "(stereo not given)", "viability": 90.7}
{"smiles": "CCOC(=O)C(CC)n1nc(C)n2c(cc3sccc32)c1=O", "note": "(stereo not given)", "viability": 85.1}
{"smiles": "CCOC(=O)CN(C(=O)c1ccccc1)c1ccccc1C", "viability": 109}
{"smiles": "Cc1ccc(-n2ncc3c(N4CCCC(C)C4)ncnc32)c(C)c1", "note": "(stereo not given)", "viability": 61.6}
{"smiles": "CCN1CCN(C(c2cccs2)C(C)NC(=O)c2ccccc2)CC1", "note": "(stereo not given)", "viability": 87.3}
{"smiles": "CC1=C(C(=O)Nc2ccc(F)cc2)C(c2cccc(C)c2)n2nc(CCCO)nc2N1", "note": "(stereo not given)", "viability": 94}
{"smiles": "Cc1ccc(-c2noc(CN3C(C)CCCC3C)n2)cc1", "note": "(stereo not given)", "viability": 89.3}
{"smiles": "CC1CCN(C(=O)CSc2nnc(Cc3cc(=O)[nH]c(=O)[nH]3)n2-c2ccc(Cl)cc2)CC1", "viability": 101}
{"smiles": "Cc1ccccc1-c1nc(CN2CCC(C(=O)N3CCC(C(N)=O)CC3)CC2)c(C)o1", "viability": 89.5}
{"smiles": "COc1ccc(C(=O)c2ccc(OC)c(N)c2)cc1N", "viability": 16.9}
{"smiles": "O=C(CC1(O)C(=O)Nc2ccccc21)c1ccc2c(c1)OCO2", "note": "(stereo not given)", "viability": 76.3}
{"smiles": "CCOC(=O)c1[nH]c(C)c(C(=O)NC)c1C", "viability": 98.8}
{"smiles": "CN(C1CCCCC1)S(=O)(=O)c1ccc(S(=O)(=O)N2CCN(CCC#N)CC2)cc1", "viability": 103}
{"smiles": "CC1CCCCC1NC(=O)Cn1ncc2ccccc21", "note": "(stereo not given)", "viability": 90.4}
{"smiles": "CCOC(=O)Cn1c(CCC(=O)O)ccc1-c1ccc(F)cc1", "viability": 84.3}
{"smiles": "CCCc1cc(C(=O)Nc2ccc(C(C)=O)cc2)no1", "viability": 99.5}
{"smiles": "CCOC(=O)CN1C(=O)C(=O)c2cccc(C)c21", "viability": 76}
{"smiles": "CCOc1ccc(NC(=O)C(C)Sc2nnc(C)n2C)cc1", "note": "(stereo not given)", "viability": 98.8}
{"smiles": "COc1cccc(CNC(=O)Cn2c(=O)oc3ccccc32)c1OC", "viability": 92.3}
{"smiles": "Oc1c(C(c2ccccc2)N2CCc3ccccc3C2)sc2ncnn12", "note": "(stereo not given)", "viability": 85}
{"smiles": "CCSc1nnc(N2C(=O)CC(c3ccsc3)C3=C2CC(C)(C)CC3=O)s1", "note": "(stereo not given)", "viability": 89}
{"smiles": "Cc1ccnc2c(N3C(=O)C4C5C=CC(C5)C4(C)C3=O)cccc12", "note": "(stereo not given)", "viability": 92.9}
{"smiles": "CCN(CC)C(=O)c1ccc(CS(=O)(=O)c2ccc(OC)cc2)o1", "viability": 87.8}
{"smiles": "CCCCCn1c(=O)[nH]c2cc(C(=O)NCCCN3CCCCC3)ccc2c1=O", "viability": 88.7}
{"smiles": "CC(C)c1nccn1S(=O)(=O)c1cc(Cl)ccc1Cl", "viability": 90.3}
{"smiles": "CCOC(=O)N1CCC(NC(=O)C2CCCN(C(=O)c3cc4sccc4n3C)C2)CC1", "note": "(stereo not given)", "viability": 94.8}
{"smiles": "CCCCNC(=O)Cn1c(=O)n(C)c2ccccc21", "viability": 88.5}
{"smiles": "Cc1c(C#N)c2ccccc2n1CC(=O)N1CCc2ccccc2C1", "viability": 94.9}
{"smiles": "O=C(COc1ccc2ccccc2c1)N1CCCC1", "viability": 90}
{"smiles": "CCC(=O)N1CCN(c2nc(-c3ccccc3)c3c(c2C#N)CCCC3)CC1", "viability": 156}
{"smiles": "CC1(C)CC(=O)c2cnc(NC(=O)Cc3ccc(Cl)cc3)nc2C1", "viability": 100}
{"smiles": "CCOCCOc1nc2c(c(=O)n(C)c(=O)n2C)n1Cc1ccc(C)cc1", "viability": 90.8}
{"smiles": "CCN(C(=O)c1cc(Cl)ccc1OC)c1ccccc1", "viability": 103}
{"smiles": "Cc1cccc(-n2ncc3c(N(CCO)CCO)ncnc32)c1", "viability": 90}
{"smiles": "N#CCCN1CCN(S(=O)(=O)c2ccc(S(=O)(=O)NC3CCCCC3)cc2)CC1", "viability": 100}
{"smiles": "Cc1c(C)c2ccc(OC3CCCCC3=O)cc2oc1=O", "note": "(stereo not given)", "viability": 85.8}
{"smiles": "COc1ccc(-n2c(Cc3cccn3C)nnc2SCC(=O)Nc2ccc(Cl)cc2)cc1", "viability": 70.7}
{"smiles": "Cc1cc(C(N)=O)c2cc(Br)ccc2n1", "viability": 91.2}
